TexasRed autofl – qHTS Assay for Spectroscopic Profiling in Texas Red Spectral Region | Compound fluorescence, Texas Red channel, 547/618 nm; stronger effect = higher value | AID 587, 2007 | actives 0.06% (n = 59,000) | max dye-equivalent concentration, M; in the data active means max dye-equivalent concentration above about 10 nM; inconclusive means between about 1.1 nM and that limit
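Texas Red-region profiling: compounds in 100 mM Tris pH 8.0 were read at 547/618 nm after 15 min at room temperature. Intensities were normalized against a six-point Texas Red standard series to give dye-equivalent concentration.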
Fluorescein autfl – qHTS Assay for Spectroscopic Profiling in Fluorescein Spectral Region; Compound autofluorescence, 480/540 nm, fluorescein-equivalent; stronger effect = higher value; max fluorescein-equivalent concentration, M; AID 593, 2007; actives 0.91% (n = 59,000); in the data active means max fluorescein-equivalent concentration above about 10 nM; inconclusive means between about 1.1 nM and that limit
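Spectral profiling of library compounds in the fluorescein window (480 nm excitation, 540 nm emission) after 15 min at room temperature in pH 8.0 Tris (100 mM). Values are dye-equivalent concentrations.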
Resorufin fluor – qHTS Assay for Spectroscopic Profiling in Resorufin Spectral Region. Compound fluorescence, resorufin region 547/598 nm, buffer; stronger effect = higher value. max dye-equivalent concentration, M. AID 588, 2007. actives 0.04% (n = 59,000)
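Compounds in 100 mM Tris, pH 8.0, incubated 15 min at room temperature, then fluorescence read at 547 nm excitation/598 nm emission. Signal converted to dye-equivalent concentration via an on-plate six-point resorufin standard curve, per compound concentration.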
A647 fluor – qHTS Assay for Spectroscopic Profiling in A647 Spectral Region; max dye-equivalent concentration, M; 59,000 tested, under 10 active; Compound fluorescence, A647 channel (570/671 nm), Tris buffer; AID 592, 2007;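 further: values scaled relative to a standard on each plate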
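Compound fluorescence was measured in 100 mM Tris buffer, pH 8.0, after 15 min at room temperature, using 570 nm excitation and 671 nm emission filters. Signal was normalized to a per-plate Alexa 647 standard curve and expressed as dye-equivalent concentration at each compound concentration.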
Rhodamine fluor – qHTS Assay for Spectroscopic Profiling in Rhodamine Spectral Region; max dye-equivalent concentration, M; AID 594, 2007; Rhodamine-region fluorescence, 547/598 nm, Tris buffer; stronger effect = higher value; actives 0.05% (n = 59,000); in the data active means max dye-equivalent concentration above about 11 nM; inconclusive means between about 1.1 nM and that limit
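Intensities are converted to rhodamine-equivalent concentration using a six-point rhodamine standard on each plate. Compounds sit 15 min at room temperature in 100 mM Tris buffer, pH 8.0; read uses the 547/598 nm excitation/emission pair.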
A488 fluor – qHTS Assay for Spectroscopic Profiling in A488 Spectral Region. AID 591, 2007. max dye equivalency, M. actives 0.1% (n = 59,000). compound autofluorescence, A488 spectral region, dye equivalency; Compound Type: qHTS ECL - MLSMR
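Compounds pin-transferred into 100 mM Tris buffer, pH 8.0, incubated 15 min at room temperature, then imaged with 480 nm excitation/540 nm emission filters. Fluorescence converted to Alexa 488 dye-equivalent concentration via an on-plate six-point A488 standard curve.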
* hit, by the source's call; i = inactive; ? = inconclusive; ! = a repeat was not active. Rows were chosen to be rich in hits. Some 0.96% of all compounds tested hit in one or more screens of this group. Unless noted, how the calls were made is not given here.

SMILES	TexasRed autofl	Fluorescein autfl	Resorufin fluor	A647 fluor	Rhodamine fluor	A488 fluor
CN(C)c1ccc(N=Cc2nc(-c3ccccc3)oc2O)cc1	i	4.5e-08M*	i	1e-09	i	?
Cc1ccc(Cn2c(=N)c(C(=O)NCc3ccco3)cc3c(=O)n4ccccc4nc32)cc1	i	?	i	1.7e-08	i	i
N#CC1=C(N)SC(N)=C(C#N)C1CCc1ccccc1	i	1.2e-08M*	i	1.2e-08	i	i
COc1ccc(C2C=C(c3ccc(Br)cc3)Nc3nc(N4C(=O)CCC4=O)nn32)cc1 (configuration not stated)	i	1.1e-08M*	i	4.1e-09	i	i
O=C(c1cc(C(F)(F)F)cc(C(F)(F)F)c1)N1CCC2(CC1)CCN(c1ccncc1)CC2	i	?	i	2e-08	i	i
CCN1CC=C2C(C#N)=C(N)C(C#N)(C#N)[C@H](c3cccc(OC)c3OC)[C@H]2C1	i	9.6e-08M*	i	1e-09	i	?
COc1ccc(-c2nnc(-c3ccc(N(C)C)cc3)o2)cc1	?	i	i	9.2e-09	i	i
C=CCOc1cccc(C2C(C(=O)c3ccc(C)o3)=C(O)C(=O)N2c2nccs2)c1 (configuration not stated)	i	3.6e-08M*	i	1.9e-08	i	?
CC(C)C1=CC2=CC[C@H]3[C@@](C)(CCC[C@]3(C)C(=O)O)[C@@H]2CC1	i	i	i	1.9e-09	i	i
N[C@@H](Cc1[nH]nc2ccccc12)C(=O)O	i	1.1e-08M*	i	2.3e-09	i	i
COc1ccc(CCNS(=O)(=O)c2ccc(C3CNC(=O)C3)cc2)cc1OC (configuration not stated)	i	i	i	3.2e-09	i	i
COc1cccc(C2C=C(c3ccc(Br)s3)Nc3ncnn32)c1OC (configuration not stated)	i	1.5e-08M*	i	1e-09	i	i
COc1cccc(/C=C/c2ccncc2)c1OC	i	i	i	2.7e-08	i	i
CN(C)CCCO[C@H]1[C@H]([C@H](O)CO)O[C@H]2OC(C)(C)O[C@@H]21	i	?	i	1.2e-08	i	i
O=C(c1ccccc1C(=O)N1CCN(c2ccccc2)CC1)N1CCN(c2ccccc2)CC1	i	1.5e-08M*	i	1.3e-08	i	i
CC(C)NC(=O)N1CCC2(CC1)CCN(C(=O)c1csnn1)CC2	i	i	i	1e-09	i	i
CN(C)C(=O)c1ccc(-c2ccc3ncnc(N(C)Cc4ccco4)c3c2)cc1	i	i	i	1.1e-09	i	i
Oc1ccc2cccnc2c1	i	1.6e-08M*	i	4.2e-08	i	i
COC(=O)N1CCC2(CCN(C(=O)Nc3ccc(OC)cc3)CC2)CC1	i	1.5e-08M*	i	2.1e-08	i	i
CC(=O)N1CCN(c2ccc(N=Cc3c(O)n(Cc4ccccc4)c(=O)[nH]c3=O)cc2)CC1	i	1.9e-08M*	i	6.2e-09	i	i
CCOC(=O)c1cnc(-n2nc(C)cc2C)nc1N(CC)CC	i	1.1e-08M*	i	4.4e-08	i	i
N#CC1=C(N)SC(N)=C(C#N)C1c1ccnc2ccccc12	i	?	i	4.4e-08	i	i
CCOc1ccc(C2C(C#N)=C(N)SC(N)=C2C#N)cc1OCC	i	1.4e-08M*	i	2.2e-08	i	i
O=C(NC1CCCC1)C(c1ccsc1)N(Cc1ccco1)C(=O)Cc1cccs1 (configuration not stated)	i	1.1e-08M*	i	5.8e-08	i	i
Nc1nc(N)c2nc(CNc3ccc(C(=O)N[C@H](CCC(=O)O)C(=O)O)cc3)cnc2n1	i	?	i	1e-09	i	i
SMILES	TexasRed autofl	Fluorescein autfl	Resorufin fluor	A647 fluor	Rhodamine fluor	A488 fluor
CC[C@@H]1[C@H]2CCCCN3[C@@H]2[C@@H](C[C@H]3[C@@H]2C[C@H](C)C(=O)O2)[C@@H]2[C@H]1OC(=O)[C@H]2C	i	i	i	3.1e-09	i	i
O=C(c1cc(C(F)(F)F)cc(C(F)(F)F)c1)N1CCC2(CCCN(c3ccncc3)C2)CC1	i	i	i	3.1e-09	i	i
CC1(C)c2ccccc2N2CC(=O)NC21/C=C/c1ccco1 (configuration not stated)	i	?	i	1e-09	i	i
COc1ccc(CNc2ncncc2-c2c(C)noc2C)c(OC)c1	i	?	i	1e-08	i	i
CC1C2C(c3ccccc3)N(C)C(=O)N(C)C2N(C)C(=O)N1C (configuration not stated)	i	1.5e-08M*	i	2.5e-09	i	i
Cc1ccccc1CNc1ncnc2c1ncn2[C@@H]1O[C@@H](CO)[C@H](O)[C@@H]1O	?	2e-08M*	i	1.2e-09	i	i
Cc1ccccc1-n1c(=O)/c(=C\c2ccco2)s/c1=C(/C#N)C(=O)Nc1ccccc1	i	1.4e-08M*	i	1e-09	i	i
CN(C)c1ccc(-c2cc(NCc3ccccc3)ncn2)cc1	i	?	i	3.6e-08	i	i
CC(=O)c1c(C)[nH]c(C(=O)CSc2nc3ccccc3c(=O)n2CCCN2CCOCC2)c1C	?	?	i	7.8e-09	i	i
O=C1NC(=O)C(c2ccccc2)(c2ccccc2)N1	i	?	i	1e-09	i	i
O=S(=O)(CCn1cccc1)CCn1cccc1	i	1e-08M*	i	1e-09	i	i
COc1ccc(C(=O)Nc2nc(-c3cccs3)cs2)cc1	i	?	i	1.8e-08	i	i
O=C(O)CNC(=O)[C@@H](CS)Cc1ccccc1	i	?	i	6.2e-09	i	i
CO[C@@]12C[C@@H](COC(=O)c3cncc(Br)c3)CN(C)[C@H]1Cc1cn(C)c3cccc2c13	i	2.5e-08M*!	i	1e-09	i	i
CC(=O)[C@@]1(O)Cc2c(O)c3c(c(O)c2[C@H](O[C@H]2C[C@H](N)[C@H](O)[C@H](C)O2)C1)C(=O)c1ccccc1C3=O	?	4.7e-07M*	2.4e-08M*	6.7e-08	4.2e-08M*	2.4e-08M*
CCCCNC(=O)c1cc2c(=O)n3cccc(C)c3nc2n(Cc2ccncc2)c1=N	?	1.6e-08M*	i	3.2e-09	i	i
Cc1nn2cnc3sc4c(c3c2nc1=O)CCCC4	i	1e-08M*	i	1.3e-09	i	i
O=S(=O)(NC1CCCCCC1)c1cccc2cccnc12	i	i	i	4.9e-09	i	i
N#CC1=C(N)Oc2n[nH]c(-c3cccs3)c2C1c1ccco1 (configuration not stated)	?	1e-07M*	?	1e-09	?	?
CCOC(=O)CCSc1nc(C)cc(C(F)(F)F)c1C#N	i	1.5e-08M*	i	1e-09	i	i
CN(C)CCCOc1nn(Cc2ccccc2)c2ccccc12	i	1.9e-08M*	i	2.3e-08	i	i
O=C(O)c1ccc2c(c1C(=O)O)C(=O)OC2(c1ccc(O)cc1)c1ccc(O)cc1	i	i	i	4.2e-09	i	i
